Test results from PubChem BioAssay (NCATS).
Inconclusive results are not listed. A call without a number means that no potency is given here. The source made the active and inactive calls. The call rests on the fitted dose curve; in most records, active means well fitted curve in the direction sought with a large enough effect; inconclusive means small, poorly fitted or top-dose-only effect, or another doubt; inactive means no such curve, though single readings can be large; an effect the other way counts as inactive or inconclusive.

Key:
[1] = qHTS of pediatric cancer cell lines to identify multiple opportunities for drug repurposing: Primary screen for control Hh wild type fibroblast cells (AID 1347106);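 further: series mostly up to about 46 µM; a drop in luminescence marks cytotoxicity and a rise apparent proliferation; nearly all actives have a fitted effect of over 55% in size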
Procedure, shortened: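 Viability after 48 h compound treatment at 37C, 500-1,000 cells/well, read as ATP luminescence with CellTiter-Glo. Primary screens used 11-point (MIPE, 0.78 nM-46 µM) or 8-point (NPC, 0.59 nM-46 µM) final concentrations; follow-up screens used 11-point dilutions.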

[2] = qHTS of pediatric cancer cell lines to identify multiple opportunities for drug repurposing: Primary screen for Rh30 cells (AID 1347107); further: nearly all actives have a fitted effect of over 75% in size; further: potency means the concentration at half of the fitted maximal effect
Procedure, shortened: (§1)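 Cells (500-1,000/well) rested 5 h, then received compounds for 48 h; metabolically active cells were measured by CellTiter-Glo luminescence. Final concentrations spanned up to 46 µM (MIPE, 11-point) or 0.59 nM-46 µM (NPC, 8-point) in primary screens, 11-point in follow-ups.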

[3] = qHTS of pediatric cancer cell lines to identify multiple opportunities for drug repurposing: Primary screen for Rh41 cells (AID 1347108); further: nearly all actives have a fitted effect of over 70% in size; further: potency means the concentration at half of the fitted maximal effect
Procedure, shortened: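 Quantitative HTS format: each compound titrated (MIPE 11 points from 0.78 nM, NPC 8 points from 0.59 nM) onto cells plated 5 hours earlier. After 48 h at 37 degrees C, CellTiter-Glo luminescence was recorded.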

[4] = qHTS of pediatric cancer cell lines to identify multiple opportunities for drug repurposing: Confirmatory screen for A673 cells (AID 1347110);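 further: potency means the concentration at half of the fitted maximal effect; cells exposed to compound for 48 h before the viability read; nearly all actives have a fitted effect of over 65% in size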
Procedure, shortened: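 Concentration-response curves came straight from titrations: 11 points (0.78 nM to 46 µM) for MIPE and several concentrations (0.59 nM to 46 µM) for NPC in primary, 11 points in follow-up. Readout: ATP luminescence at 48 h.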

[5] = qHTS of pediatric cancer cell lines to identify multiple opportunities for drug repurposing: Confirmatory screen for BT-12 cells (AID 1347112); further: potency means the concentration at half of the fitted maximal effect; nearly all actives have a fitted effect of over 55% in size
Procedure, shortened: as §1

[6] = qHTS of pediatric cancer cell lines to identify multiple opportunities for drug repurposing: Confirmatory screen for NB1643 cells (AID 1347109); further: potency means the concentration at half of the fitted maximal effect; nearly all actives have a fitted effect of over 45% in size
Procedure, shortened: as §1

[7] = qHTS of pediatric cancer cell lines to identify multiple opportunities for drug repurposing: Confirmatory screen for LAN-5 cells (AID 1347113); further: potency means the concentration at half of the fitted maximal effect; nearly all actives have a fitted effect of over 65% in size
Procedure, shortened: as §1

[8] = qHTS of pediatric cancer cell lines to identify multiple opportunities for drug repurposing: Confirmatory screen for DAOY cells (AID 1347114); further: nearly all actives have a fitted effect of over 65% in size; further: potency means the concentration at half of the fitted maximal effect
Procedure, shortened: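 Viability measured as metabolically active cells via CellTiter-Glo luminescence following 48 hours of compound exposure, 11-point dilutions in confirmatory testing. 500-1,000 cells/well plated 5 hours before dosing; controls were DMSO and 2.3 µM bortezomib.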

[9] = qHTS of pediatric cancer cell lines to identify multiple opportunities for drug repurposing: Confirmatory screen for NB-EBc1 cells (AID 1347115);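 further: potency means the concentration at half of the fitted maximal effect; cells exposed to compound for 48 h before the viability read; nearly all actives have a fitted effect of over 45% in size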
Procedure, shortened: as §1

Question: Which Potency [1] does the source give for `Oc1c(I)cc(I)c2cccnc12` here?
Answer: The Potency was “inactive”.

Question: And the Potency [2]?
Answer: The Potency was “inactive”.

Question: With `CC(=O)Nc1c(I)cc(I)c(C(=O)O)c1I` as the compound, how does the Potency [1] read?
Answer: The Potency was “inactive”.

Question: What about the Potency [2] of the same compound?
Answer: Its Potency is “inactive”.

Question: What about the Potency [3] of the same compound?
Answer: The Potency was “inactive”.

Question: With `CCN(CC)CCOc1ccc(C(O)(Cc2ccc(Cl)cc2)c2ccc(C)cc2)cc1` (configuration not stated) as the compound, how does the Potency [1] read?
Answer: The Potency was “inactive”.

Question: What does the source list for `COc1cc(/C=C/C(=O)O[C@H]2CC[C@]34C[C@]35CC[C@]3(C)[C@@H]([C@H](C)CCC=C(C)C)CC[C@@]3(C)[C@@H]5CC[C@H]4C2(C)C)ccc1O`?
Answer: Potency [1]: inactive; Potency [2]: inactive; Potency [3]: inactive

Question: Which Potency [2] does the source give for `COc1c(C)c2c(c(O)c1C/C=C(\C)CCC(=O)O)C(=O)OC2` here?
Answer: Its Potency is “inactive”.

Question: What about the Potency [4] of the same compound?
Answer: The Potency was 2.61 µM (active).

Question: What about the Potency [5] of the same compound?
Answer: Its Potency is 4.65 µM (active).

Question: Which Potency [2] does the source give for `CN(C/C=C/c1ccccc1)Cc1cccc2ccccc12` here?
Answer: Its Potency is “inactive”.

Question: And the Potency [3]?
Answer: Its Potency is “inactive”.

Question: With `Oc1ccc(Cl)cc1Sc1cc(Cl)ccc1O` as the compound, how does the Potency [1] read?
Answer: The Potency was “inactive”.

Question: What does the source list for `CCCCCCCCCCCCCCCC[N+](C)(C)CCN(Cc1ccc(OC)cc1)c1ncccn1`?
Answer: Potency [2]: 16.8 µM (active); Potency [3]: 16.8 µM (active)

Question: Which Potency [1] does the source give for `CN1CCN(CCCN2c3ccccc3Sc3ccc(S(=O)(=O)N(C)C)cc32)CC1` here?
Answer: Its Potency is “inactive”.

Question: What about the Potency [2] of the same compound?
Answer: The Potency was “inactive”.

Question: What about the Potency [3] of the same compound?
Answer: Its Potency is “inactive”.

Question: For `CN1CCCC(CC2c3ccccc3Sc3ccccc32)C1` (configuration not stated), which Potency [1] is on record?
Answer: The Potency was “inactive”.

Question: What about the Potency [2] of the same compound?
Answer: Its Potency is “inactive”.

Question: What about the Potency [3] of the same compound?
Answer: The Potency was “inactive”.

Question: Which Potency [1] does the source give for `COc1cc(-c2ccc(=O)[nH]n2)ccc1OC(F)F` here?
Answer: Its Potency is “inactive”.

Question: And the Potency [2]?
Answer: Its Potency is “inactive”.

Question: What about the Potency [3] of the same compound?
Answer: The Potency was “inactive”.

Question: With `Nc1ccc(C(=O)Nc2ccccc2N)cc1` as the compound, how does the Potency [2] read?
Answer: Its Potency is “inactive”.

Question: Which Potency [1] does the source give for `Oc1c(Cl)cc(Cl)cc1Sc1cc(Cl)cc(Cl)c1O` here?
Answer: Its Potency is “inactive”.

Question: And the Potency [2]?
Answer: The Potency was “inactive”.

Question: And the Potency [3]?
Answer: Its Potency is “inactive”.

Question: For `CCCCOc1ccc(C(=O)CCN2CCCCC2)cc1`, which Potency [1] is on record?
Answer: The Potency was “inactive”.

Question: And the Potency [2]?
Answer: The Potency was “inactive”.

Question: Which Potency [1] does the source give for `C#C[C@]1(O)CC[C@H]2[C@@H]3CCC4=CC(=O)CC[C@@H]4[C@H]3CC[C@@]21C` here?
Answer: The Potency was “inactive”.

Question: What about the Potency [2] of the same compound?
Answer: Its Potency is “inactive”.

Question: What about the Potency [3] of the same compound?
Answer: The Potency was “inactive”.

Question: For `O=C(Nc1ccc(Oc2ccc(Cl)cc2)c(Cl)c1)c1cc(I)cc(I)c1O`, which Potency [2] is on record?
Answer: Its Potency is “inactive”.

Question: And the Potency [3]?
Answer: Its Potency is “inactive”.

Question: For `COc1cc(C=C2CCC/C(=C\c3ccc(O)c(OC)c3)C2=O)ccc1O`, which Potency [1] is on record?
Answer: The Potency was “inactive”.

Question: What about the Potency [6] of the same compound?
Answer: The Potency was 18.5 µM (active).

Question: What about the Potency [4] of the same compound?
Answer: The Potency was 0.185 µM (active).

Question: And the Potency [5]?
Answer: The Potency was 18.5 µM (active).

Question: And the Potency [7]?
Answer: The Potency was 5.85 µM (active).

Question: What about the Potency [8] of the same compound?
Answer: Its Potency is 14.7 µM (active).

Question: What about the Potency [9] of the same compound?
Answer: The Potency was 23.3 µM (active).

Question: What does the source list for `Cc1c(C)n(Cc2ccccc2)c2ccc(C(=O)OCCN(C)C)cc12`?
Answer: Potency [1]: inactive; Potency [2]: inactive; Potency [3]: inactive

Question: Which Potency [2] does the source give for `COC(=O)C1=C(C)NC(C)=C(C(=O)O[C@@H]2CCCN(Cc3ccccc3)C2)[C@@H]1c1cccc([N+](=O)[O-])c1` here?
Answer: Its Potency is “inactive”.

Question: What does the source list for `C/C=C(/C(=C/C)c1ccc(O)cc1)c1ccc(O)cc1`?
Answer: Potency [2]: inactive; Potency [3]: inactive

Question: Which Potency [1] does the source give for `Nc1ccc(C(=O)O)cc1` here?
Answer: Its Potency is “inactive”.

Question: What about the Potency [2] of the same compound?
Answer: Its Potency is “inactive”.

Question: And the Potency [3]?
Answer: The Potency was “inactive”.

Question: With `C[n+]1c2cc(N)ccc2cc2ccc(N)cc21` (tested in a mixture with another compound) as the compound, how does the Potency [3] read?
Answer: The Potency was 16.8 µM (active).

Question: And the Potency [6]?
Answer: Its Potency is 3.29 µM (active).

Question: What about the Potency [4] of the same compound?
Answer: The Potency was 5.22 µM (active).

Question: And the Potency [5]?
Answer: Its Potency is 0.928 µM (active).

Question: And the Potency [7]?
Answer: Its Potency is 3.29 µM (active).

Question: What about the Potency [8] of the same compound?
Answer: The Potency was 6.57 µM (active).

Question: Which results are given for `CCCCCCC[N+](CC)(CC)CCCCc1ccc(Cl)cc1`?
Answer: Potency [1]: inactive; Potency [3]: 15 µM (active); Potency [6]: 14.7 µM (active); Potency [4]: 3.69 µM (active); Potency [5]: 8.27 µM (active); Potency [7]: 8.27 µM (active); Potency [8]: inactive

Question: Which Potency [1] does the source give for `CCOC(=O)n1ccn(C)c1=S` here?
Answer: Its Potency is “inactive”.

Question: And the Potency [2]?
Answer: Its Potency is “inactive”.

Question: And the Potency [3]?
Answer: Its Potency is “inactive”.

Question: Which Potency [1] does the source give for `Nc1ccn([C@@H]2O[C@H](CO)[C@@H](O)C2(F)F)c(=O)n1` here?
Answer: Its Potency is “inactive”.

Question: What about the Potency [2] of the same compound?
Answer: Its Potency is “inactive”.

Question: And the Potency [3]?
Answer: Its Potency is “inactive”.

Question: With `CCCCCCCCCCOCC(O)CN` (configuration not stated) as the compound, how does the Potency [2] read?
Answer: The Potency was “inactive”.

Question: With `COc1cc2c(cc1OC)C(C(C(=O)N(CCc1ccc(OC)c(OC)c1OC)CCc1ccc(OC)c(OC)c1OC)c1ccccc1)=NCC2` (configuration not stated) as the compound, how does the Potency [1] read?
Answer: Its Potency is “inactive”.

Question: And the Potency [2]?
Answer: The Potency was “inactive”.

Question: For `CCCSS/C(CCO)=C(\C)N(C=O)Cc1cnc(C)nc1N`, which Potency [1] is on record?
Answer: The Potency was “inactive”.

Question: What about the Potency [2] of the same compound?
Answer: Its Potency is “inactive”.

Question: Which Potency [1] does the source give for `CCCCCCCCCCCCCCCCOP(=O)([O-])OCC[N+](C)(C)C` here?
Answer: The Potency was “inactive”.

Question: And the Potency [2]?
Answer: Its Potency is “inactive”.

Question: For `CC(C)(C)NC(=O)[C@@H]1CN(Cc2cccnc2)CCN1C[C@@H](O)C[C@@H](Cc1ccccc1)C(=O)N[C@H]1c2ccccc2C[C@H]1O`, which Potency [1] is on record?
Answer: The Potency was “inactive”.

Question: And the Potency [2]?
Answer: The Potency was “inactive”.

Question: And the Potency [3]?
Answer: Its Potency is “inactive”.

Question: What does the source list for `NC(=NCCCCCCN=C(N)/N=C(\N)Nc1ccc(Cl)cc1)/N=C(\N)Nc1ccc(Cl)cc1`?
Answer: Potency [1]: inactive; Potency [2]: inactive

Question: Which Potency [1] does the source give for `C#C[C@]1(O)CC[C@H]2[C@@H]3CCc4cc(OC5CCCC5)ccc4[C@H]3CC[C@@]21C` here?
Answer: Its Potency is “inactive”.

Question: And the Potency [2]?
Answer: The Potency was “inactive”.

Question: And the Potency [3]?
Answer: Its Potency is “inactive”.
